The source of these data is PubChem BioAssay (NCATS).

Inconclusive results are not listed. Values without a mark were called inactive. The call rests on the fitted dose curve; in most records, active means well fitted inhibition curve with a large enough effect; inconclusive means small, poorly fitted or top-dose-only effect; inactive means flat fitted curve, though single readings scatter.

In one assay the test system is CP266. Briefly: qHTS profiling for inhibitors of Plasmodium falciparum proliferation (AID 504749).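 Further: 0% = DMSO vehicle and full inhibition = artemisinin control; nearly all actives have a fitted effect of over 60% in size.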 The conditions noted are these: P. falciparum in erythrocytes, SYBR Green DNA, 72 h; series mostly up to 28.7 µM; activity, negative = inhibition: at the top concentration. The method in brief: (§1)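 Fluorescence of SYBR Green-bound parasite DNA, read at 485/535 nm, served as the growth measure. Infected erythrocytes were cultured with compound 72 h; artemisinin (0.29 uM) and DMSO wells defined the normalization range.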
In general terms: qHTS replaces the single test concentration by a dilution series.
As for `CCCCCCCCCCCCCCC[C@H](O)[C@H](N)CO`, the “activity, negative = inhibition” value was 0.15%.

Take `CCCCCCCCCCCCCCCCCCOC[C@H](COP(=O)([O-])OCC[N+](C)(C)C)OC`: the “activity, negative = inhibition” value is 0.368%.

Consider `CC(O)C(O)[C@H]1CNc2nc(N)[nH]c(=O)c2N1` (stereo partly specified), for which the “activity, negative = inhibition” value is 4.36%.

The subject of another assay is CP268. The description is as above. The conditions noted are these: P. falciparum in erythrocytes, SYBR Green DNA, 72 h; series mostly up to 28.7 µM; activity, negative = inhibition: at the top concentration. The method in brief:
as §1
On to `CCCCCCCCCCCCCCC[C@H](O)[C@H](N)CO`, for which the “activity, negative = inhibition” value was -0.191%.

As for `CC(C)NC[C@H](O)COc1ccc(CC(N)=O)cc1`, the “activity, negative = inhibition” value is -0.107%.

On to `CCCCCCCCCCCCCCCCCCOC[C@H](COP(=O)([O-])OCC[N+](C)(C)C)OC`, for which the “activity, negative = inhibition” value was 0.26%.

`CC(O)C(O)[C@H]1CNc2nc(N)[nH]c(=O)c2N1` (stereo partly specified): the “activity, negative = inhibition” value is -8.09%.

Another assay deals with CP269. The description is as above. The conditions noted are these: P. falciparum in erythrocytes, SYBR Green DNA, 72 h; series mostly up to 28.7 µM; activity, negative = inhibition: at the top concentration. The gist of the method: as §1
Consider `CCCCCCCCCCCCCCC[C@H](O)[C@H](N)CO`, for which the “activity, negative = inhibition” value is 1.53%.

In the case of `CC(C)NC[C@H](O)COc1ccc(CC(N)=O)cc1`, the “activity, negative = inhibition” value was 0.674%.

In the case of `CCCCCCCCCCCCCCCCCCOC[C@H](COP(=O)([O-])OCC[N+](C)(C)C)OC`, the “activity, negative = inhibition” value was -0.96%.

`CC(O)C(O)[C@H]1CNc2nc(N)[nH]c(=O)c2N1` (stereo partly specified): the “activity, negative = inhibition” value is -1.93%.
